Sampled rows, rich in hits. Any-hit rate of the full collection: about 2.2%.
Nrf2 activator – qHTS of Nrf2 Activators | AREc32 ARE-luciferase reporter (MCF7-derived line), luminescence, 24 h | Potency, µM (top dose mostly 46.1 µM), inactives show at the highest dose activation, hits mostly activators | actives 0.31% (n = 410,000) | AID 624171, 2012; note: % of control where 0% means no effect; nearly all actives have a fitted effect of over 65% in size
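Steps: seed AREc32_Fluc cells (1000/well, 5% FBS OPTI-MEM); incubate overnight at 37 deg C; add 23 nL compound; incubate 24 hr; add Steady-Glo; hold 30 min RT; read luminescence.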
Pin1 inhibitor – qHTS Assay to Find Inhibitors of Pin1; Potency, µM (doses to about 115 µM), for the others: top-dose activity, negative = inhibition, actives largely listed as inhibitors; actives 0.009% (n = 390,000); Peptidyl-prolyl cis-trans isomerase NIMA-interacting 1 (Homo sapiens), Q13526; Pin1 FP peptide displacement, HiFluor488, 10 min; active = well fitted inhibition curve with a large enough effect in the polarisation, with a control signal flat, not every such curve was filed as active; inconclusive = small, poorly fitted or top-dose-only effect, or effect the other way, or a change in a side signal; inactive = no such curve, though single readings can be large or run the other way; the % refers to the polarisation; note: % is set by controls: 0 for no effect and ±100 for the full control effect
Target sequence (Q13526 whole entry, looked up): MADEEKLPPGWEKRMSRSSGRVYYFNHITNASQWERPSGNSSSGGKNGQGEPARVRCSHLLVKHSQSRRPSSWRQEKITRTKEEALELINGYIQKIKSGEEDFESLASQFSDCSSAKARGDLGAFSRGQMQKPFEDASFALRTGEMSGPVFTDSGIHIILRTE
A549 viability – Nrf2 qHTS screen for inhibitors: counterscreen for cytotoxicity | AID 504648, 2011 | A549 ARE-Fluc cells, CellTiter-Fluor viability, 18-24 h | actives 0.16% (n = 390,000) | Potency, µM (doses to about 46 µM), for the others: at the highest dose activity change, negative = cytotoxicity, actives largely listed as inhibitors; note: % is set by controls: 0 for no effect and ±100 for the full control effect
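A549 ARE-Fluc cells in 5% FBS OPTI-MEM, 5000 cells/well, rested 2 h then exposed to compounds in concentration-response for 18-24 h at 37 °C. Viability by CellTiter-Fluor fluorescence (Ex 405/Em 525) after 30 min; luciferase luminescence (BugLite, 15 min, RT) read afterwards.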
Nrf2 inh – Nrf2 qHTS screen for inhibitors; actives 2.1% (n = 360,000); Potency, µM (titrated, usually from 46 µM), without a hit: at the top dose activity change, negative = inhibition, actives largely listed as inhibitors; A549 ARE-Fluc reporter, luciferase luminescence, 18-24 h; note: % is set by controls: 0 for no effect and ±100 for the full control effect; nearly all actives have a fitted effect of over 60% in size
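A549 ARE_Fluc cells, 5000/well, 5% FBS OPTI-MEM; compounds in dose-response, 18-24 h at 37 °C/5% CO2; CellTiter-Fluor viability read (Ex 405/Em 525), then BugLite luciferase luminescence = Nrf2 activity.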
* = called active by the depositor; ? = inconclusive; . = no result given; [ ] = remark or other dose. Unless noted, calls come from the whole dose curve; as a rule, active = well fitted curve in the direction sought with a large enough effect; inconclusive = small, poorly fitted or top-dose-only effect, or another doubt; inactive = no such curve, though single readings can be large; an effect the other way counts as inactive or inconclusive. Potency is the fitted concentration of half-maximal effect.

SMILES	Nrf2 activator	Pin1 inhibitor	A549 viability	Nrf2 inh
C=Cc1ccc(Cn2c(C(=O)O)c(CNCc3ccc(F)cc3)c3ccc(C)cc32)cc1	-2%	?	?	-2%
CC(=O)N1c2ccc(S(=O)(=O)NCCC(=O)NCCc3ccc(C)cc3)cc2CC1C (stereo not given)	0%	3%	-8%	16µM*
COc1ccccc1-c1cc(C(F)(F)F)nc(S(=O)(=O)CCCC(=O)Nc2cc(OC)c(OC)c(OC)c2)n1	0%	?	0%	-5%[9.27 µM]
Cc1c(C#N)c(NC(=O)CCl)n(Cc2ccc(F)cc2)c1C	?	8%	-25%	18µM*
COc1ccc(-n2c(-c3ccccc3)nc(=S)c3c2CCCC3)cc1	0%	-3%	0%	.
COc1ccc(/C=N/NC(=O)c2ccc(CSc3nc(C)cc(C)n3)cc2)c(OC)c1OC	-1%	12%	-3%	-5%
COc1ccc(/C=C2\Cc3ccccc3C2=O)cc1OC	0%	2%	1%	4%
CCCN1CCN(CCCNC(=O)c2cnn(-c3ccc(F)cc3)c2-n2cccc2)CC1	0%	-3%	1%	21%
C/C(N)=C(/C#N)C(=O)CSc1nnc(SCc2ccc(Cl)cc2)s1	6%	13%	-15%	21µM*
O=C(c1ccccc1)C(CCC(CN1CCOCC1)C(=O)c1ccccc1)CN1CCOCC1 (stereo not given)	-4%	1%	-17%	23µM*
CC(=O)Nc1sc(C)c(C)c1CN1CCN(Cc2ccccc2)CC1	0%	5%	0%	4%
O=C(CCCN1C(=O)/C(=C\c2cccc(Br)c2)SC1=S)Nc1cccnc1	10µM*	2%	?	?
COc1ccc(N(C(=O)c2ccncc2)S(=O)(=O)c2ccc3c4c(cccc24)C(=O)N3C)cc1	0%	?	-4%	?
Cc1cc(Br)c(S(=O)(=O)NCc2ccncc2)cc1C	0%	2%	-19%	3.7µM*
CCCc1nc(SCC(=O)N2CCc3ccccc3C2)c2ccccc2n1	6%	19%	?	23µM*
COc1ccccc1C(=O)NNC(=O)c1cccc(Br)c1	6.3µM*	3%	16%	?
O=C(C1CCCN(S(=O)(=O)c2ccc(Br)s2)C1)N1CCN(c2ccc(F)cc2)CC1 (stereo not given)	1%	14%	-2%	?
CNc1cc2c(cc1S(=O)(=O)Nc1ccc(C)c(C)c1)CCC(=O)N2	.	0%	4%	?
O=C(CSc1n[nH]c(=O)n1C1CC1)Nc1cc(Cl)ccc1Oc1ccccc1	-1%	-5%	?	18µM*
Oc1ccccc1C1C=C(c2ccc3c(c2)OCO3)NC(c2ccc(Br)cc2)N1 (stereo not given)	.	2%	-1%	1%
COc1cc(OC)c(NC(=O)CCCn2nc(C)c3sc4ccccc4c3c2=O)cc1Cl	0%	0%	?	?
COc1cccc(COCCN2CCN(S(=O)(=O)c3ccccc3)CCC2=O)c1	.	-1%	3%	-1%
CCOc1ccc(NC(=O)Cn2c(=O)n(CCC(=O)NCCc3ccccc3)c(=O)c3ccccc32)cc1	-1%	-1%	-1%	1%
CC(=O)N1CCSc2ccc(S(=O)(=O)NCCc3ccc(Cl)cc3)cc21	0%	2%	-18%	15µM*
COC(=O)CCn1nnc(-c2cccs2)n1	2%	-5%	-4%	4%
SMILES	Nrf2 activator	Pin1 inhibitor	A549 viability	Nrf2 inh
CCc1ccc(S(=O)(=O)Nc2c(NC3CCCCC3)c3ccccc3oc2=O)cc1	0%	?	-18%	26µM*
O=C(CSc1nc2c([nH]c3ccccc32)c(=O)n1-c1ccc(F)cc1)NC1CCCCC1	1%	-3%	-1%	.
O=C(Nc1ccc(Br)cc1)c1ccc(F)c(S(=O)(=O)N2CCN(c3ccccn3)CC2)c1	3%	12%	-9%	23µM*
CCOc1ccc(S(=O)(=O)N2CCN(S(=O)(=O)c3ccc(C(C)=O)cc3)CC2)cc1	0%	4%	4%	6%
COc1ccc(-c2nc3cc(C(C)C)ccc3o2)cc1NC(=O)COc1ccc(C)cc1C	0%	-5%	0%	?
O=C(Nc1ccc2snnc2c1)Nc1cccc2ccccc12	1%	6%	-24%	16µM*
CCc1ccc(NC(=O)c2cnn3c(C)cc(C)nc23)cc1	.	-4%	14%	?
Cc1ccc(C(=O)Nc2cccc(C(F)(F)F)c2)cc1Nc1ccccn1	2%	3%	?	21µM*
Clc1ccc(-c2nc3cnccn3c2Nc2ccc3c(c2)OCO3)cc1	-1%	-3%	?	23µM*
CSc1ncc2c(n1)-c1ccccc1N(Cc1ccc(Cl)cc1)S2(=O)=O	-1%	0%	2%	15%
CC(C)N(C(=O)Cn1cc(S(=O)(=O)Cc2ccc(C(F)(F)F)cc2)c2ccccc21)C(C)C	3%	-3%	8%	22%
Cc1ccc(/C(N)=N/OC(=O)c2cccs2)cc1	?	9%	-2%	?
CCOC(=O)N1CCc2c(sc3c2c(=O)n(-c2ccc(Cl)cc2)c(=O)n3CC(=O)Nc2ccccc2)C1	1%	4%	-10%	.
O=c1[nH]nc(SCCS(=O)(=O)c2ccc(F)cc2)n1-c1ccccc1	13µM*	6%	-6%	-27%
O=C(OCC#CCSc1nnc(-c2ccc(F)cc2)o1)c1ccc(F)cc1	.	5%	-1%	?
COc1ccc(C(=O)Nc2nnc(S(=O)(=O)N(C)c3ccc(C)cc3)s2)cc1	0%	-2%	0%	?
Cc1ccc(-n2cc(CNCCCn3ccnc3C)c(-c3ccc(F)cc3)n2)cc1	4%	10%	26µM*	-16%
CC(C)(O)c1cc2ccc(C#Cc3ccsc3)cc2c(=O)o1	5µM*	-1%	1%	14%
COc1ccc(C(=O)/C=C/C(=O)N(CC(=O)NC2CCCCC2)CC2CCCO2)c(O)c1 (stereo not given)	?	7%	?	21µM*
COc1ccc(CNC(=O)Cn2nc(C)c3c(C)n(-c4ccc(C)cc4)nc3c2=O)cc1OC	-1%	?	-11%	23µM*
CCC(=O)C1=C(O)C(c2cccc(Oc3ccccc3)c2)CCC1=O (stereo not given)	2%	?	?	15µM*
CCCCOC(=O)c1ccc(Nc2ncnc3[nH]ncc23)cc1	0%	4%	5%	.
CCOC(=O)c1cccc(NC(=O)c2cc3cc4cc(OC)ccc4nc3s2)c1	0%	30%	?	23µM*
Cc1ccc(C(=O)NCCSc2ccc(Cl)cc2)cc1S(=O)(=O)Nc1ccccc1	3%	-2%	?	15µM*
O=C(Nc1ccccc1C(=O)N/N=C/c1ccco1)c1ccccc1	3.5µM*	-1%	1%	4%
CCOC(=O)C1CCCN(C(=O)CCS(=O)(=O)c2cc3c(cc2Cl)NC(=O)CO3)C1 (stereo not given)	0%	5%	6%	?
COc1ccc(-c2ccc(OC)c(C3C4C=CCCC4(C)C(=O)N3Cc3ccccc3)c2)cc1OC (stereo not given)	.	-1%	?	?
